Where “and” joins values, the source holds several entries; their conditions need not be identical. Equal values may be shown once. Records with an inconclusive call do not appear. Where a call stands in place of a potency, no number is given. Where a structure was tested more than once in an assay, its records may differ in their call. Calls of active or inactive are those of the source. Unless noted, the call rests on the fitted dose curve.
Tested on: not listed separately
Test: p53 small molecule agonists, cell-based qHTS assay: qHTS cell viability counter screen (AID 1963581); further: nearly all actives have a fitted effect of over 45% in size
Details: p53RE-bla HCT-116 viability, ATP luminescence, 16 h; series mostly up to 66 µM; activity change, negative = cytotoxicity: at the top concentration
Summary of the method: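 p53RE-bla HCT-116 cells were exposed to compounds for 16 h at 37 C; after the beta-lactamase FRET read in the same wells, CellTiter-Glo was added and luminescence (intracellular ATP) read after 30 min at room temperature.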

SMILES	Potency	activity change, negative = cytotoxicity
CC(C)c1ccc(OP(=O)(Oc2ccc(C(C)C)cc2)Oc2ccc(C(C)C)cc2)cc1	inactive	–
Clc1cccc(Cl)c1	inactive	–
O=P(OCC(Br)CBr)(OCC(Br)CBr)OCC(Br)CBr (stereo not drawn)	inactive	–
Clc1cccc(C(Cl)(Cl)Cl)n1	inactive	–
COP(=O)(NC(C)=O)SC (stereo not drawn)	inactive	–
CCCCn1cc[n+](C)c1	inactive	–
COP(=O)(OC)OC	–	-6.05% (inactive)
CCOP(=S)(OCC)Oc1nc(Cl)c(Cl)cc1Cl	inactive	–
CCN(CC)C(=O)/C(Cl)=C(\C)OP(=O)(OC)OC	inactive	–
CCCCCCCCCCCCCCCl	–	3.1% (inactive)
O=C(NC(=O)c1ccccc1Cl)Nc1ccc(OC(F)(F)F)cc1	–	-12.9% (inactive)
c1ccc(C2CO2)cc1 (stereo not drawn)	–	-1.9% (inactive)
ClCCOCCCl	inactive	–
Oc1cccc2cccnc12	inactive	–
CN=C=O	–	0.472% (inactive)
CC(O)CCO (stereo not drawn)	inactive	–

SMILES	Potency	activity change, negative = cytotoxicity
CCCCON=O	–	-11.9% (inactive)
C=CC(Cl)CCl (stereo not drawn)	inactive	–
CN(CCCC(=O)c1cccnc1)N=O	–	20.1% (inactive)
Nc1ccc(Cl)cc1N	inactive	–
CN(C)c1ccc(N=O)cc1	–	5.73% (inactive)
Cc1ccc(N)c(C)c1	inactive	–
N#CCCCCC#N	inactive	–
C[C@H]1O[C@H](OC2[C@@H](O)[C@@H](O)C(O)[C@H](O)[C@H]2O)[C@@H](N)C[C@@H]1N=C(N)C(=O)O (stereo partly drawn)	–	0.501% (inactive)
CCC(C)c1ccc(O)cc1 (stereo not drawn)	inactive	–
O=C(CCl)c1ccc(Cl)cc1Cl	–	-15.1% (inactive)
O=P(Oc1ccccc1)(Oc1ccccc1)Oc1ccccc1	inactive	–
Nc1cccc2ccccc12	inactive	–
Cc1[nH]c(=O)n(C(C)(C)C)c(=O)c1Cl	inactive	–
NN=C(N)N	–	-12.7% [at 30.3 µM] (inactive)
O=c1[nH]c2ccccc2c(=O)o1	inactive	–
CC(C)CCCCCCOC(=O)c1ccccc1C(=O)OCCCCCCC(C)C	inactive	–

Tested on: not listed separately
Test: p53 small molecule agonists, cell-based qHTS assay (AID 1963582; active means well fitted activation curve with a large enough effect in the signal ratio in the repeat runs, not every such curve was filed as active; the % refers to the signal ratio)
Details: HCT-116 p53RE-bla reporter, beta-lactamase FRET ratio, 16 h; series mostly up to 66 µM; activation: at the top concentration
Summary of the method: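 p53RE-bla beta-lactamase reporter cells rested 5 h at 37 C/5% CO2, then received compounds in DMSO by pin transfer and were incubated 16 h at 37 C. LiveBLAzer B/G FRET substrate was loaded for 2 h at room temperature before fluorescence reading.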

SMILES	activation	Potency
O=P(OCC(Br)CBr)(OCC(Br)CBr)OCC(Br)CBr (stereo not drawn)	-2.48% (inactive)	–
Clc1cccc(C(Cl)(Cl)Cl)n1	–	inactive
COP(=O)(NC(C)=O)SC (stereo not drawn)	–	inactive
CC(C)N1C(=O)c2ccccc2NS1(=O)=O	–	inactive
COP(=O)(OC)OC	-1.6% (inactive)	–
CCOP(=S)(OCC)Oc1nc(Cl)c(Cl)cc1Cl	-2.41% (inactive)	–
CCCCCCCCCCCCCCCl	-0.145% (inactive)	–
O=C(NC(=O)c1ccccc1Cl)Nc1ccc(OC(F)(F)F)cc1	1.18% (inactive)	–
c1ccc(C2CO2)cc1 (stereo not drawn)	–	inactive
ClCCOCCCl	–	inactive
CN=C=O	2.4% (inactive)	–
CC(O)CCO (stereo not drawn)	–	inactive
CCCCON=O	-4.28% (inactive)	–
CCOP(=S)(OCC)Oc1ccc([N+](=O)[O-])cc1	–	inactive
CN(CCCC(=O)c1cccnc1)N=O	-1.25% (inactive)	–
Nc1ccc(Cl)cc1N	-1.29% (inactive)	–
N#CCCCCC#N	–	inactive
C[C@H]1O[C@H](OC2[C@@H](O)[C@@H](O)C(O)[C@H](O)[C@H]2O)[C@@H](N)C[C@@H]1N=C(N)C(=O)O (stereo partly drawn)	-0.999% (inactive)	–
CCC(C)c1ccc(O)cc1 (stereo not drawn)	–	inactive
CCCCC(CC)C(=O)Cl (stereo not drawn)	–	inactive
O=c1[nH]c2ccccc2c(=O)o1	–	inactive
CC(C)CCCCCCOC(=O)c1ccccc1C(=O)OCCCCCCC(C)C	–	inactive

Target: 5-hydroxytryptamine receptor 2A (Homo sapiens) (UniProt P28223)
Sequence (P28223 whole entry, looked up): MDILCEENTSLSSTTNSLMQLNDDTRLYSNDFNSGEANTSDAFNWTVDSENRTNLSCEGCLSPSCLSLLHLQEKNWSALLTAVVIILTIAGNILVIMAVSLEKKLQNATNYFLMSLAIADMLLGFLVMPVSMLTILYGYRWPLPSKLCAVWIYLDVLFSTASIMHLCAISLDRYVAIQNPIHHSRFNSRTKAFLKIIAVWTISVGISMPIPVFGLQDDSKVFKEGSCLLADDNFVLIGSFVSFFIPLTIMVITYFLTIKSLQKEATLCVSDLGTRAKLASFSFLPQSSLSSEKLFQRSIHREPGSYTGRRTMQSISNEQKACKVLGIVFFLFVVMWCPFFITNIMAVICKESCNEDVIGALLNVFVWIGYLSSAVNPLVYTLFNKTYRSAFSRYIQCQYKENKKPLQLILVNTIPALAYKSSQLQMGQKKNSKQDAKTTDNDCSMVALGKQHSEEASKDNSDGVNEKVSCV
Test: 5-hydroxytryptamine receptor 2A (HTR2A) small molecule antagonists, cell-based qHTS assay (AID 1963586); further: nearly all actives have a fitted effect of over 45% in size; further: potency means the concentration at half of the fitted maximal effect
Details: HTR2A-CHO cells, DOI-induced calcium flux, fluorescence; series mostly up to 61.5 µM; activity, negative = inhibition: at the top concentration
Summary of the method: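 Antagonist-mode intracellular calcium assay: DOI (4 nM) added after 5 min compound pre-incubation at room temperature to dye-loaded HTR2A-CHO cells. Fluorescence followed for 3 min, sampled every second.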

SMILES	activity, negative = inhibition	Potency
CC(C)c1ccc(OP(=O)(Oc2ccc(C(C)C)cc2)Oc2ccc(C(C)C)cc2)cc1	-8.24% (inactive)	–
Clc1cccc(Cl)c1	–	inactive
ClC(Cl)c1ccccc1	–	inactive
O=P(OCC(Br)CBr)(OCC(Br)CBr)OCC(Br)CBr (stereo not drawn)	–	inactive
Clc1cccc(C(Cl)(Cl)Cl)n1	-27.9% (inactive)	–
COP(=O)(NC(C)=O)SC (stereo not drawn)	–	inactive
CC(C)N1C(=O)c2ccccc2NS1(=O)=O	–	inactive
CCCCn1cc[n+](C)c1	–	inactive
COP(=O)(OC)OC	–	inactive
CCOP(=S)(OCC)Oc1nc(Cl)c(Cl)cc1Cl	–	inactive
CCN(CC)C(=O)/C(Cl)=C(\C)OP(=O)(OC)OC	–	inactive
CCCCCCCCCCCCCCCl	9.6% (inactive)	–
O=C(NC(=O)c1ccccc1Cl)Nc1ccc(OC(F)(F)F)cc1	-9.17% (inactive)	–
c1ccc(C2CO2)cc1 (stereo not drawn)	–	4.8 nM (active) and inactive
ClCCOCCCl	–	inactive
CN=C=O	-3.15% (inactive)	–
CC(O)CCO (stereo not drawn)	–	inactive

SMILES	activity, negative = inhibition	Potency
CCCCON=O	4.08% (inactive)	–
CCOP(=S)(OCC)Oc1ccc([N+](=O)[O-])cc1	–	inactive
C=CC(Cl)CCl (stereo not drawn)	–	inactive
CN(CCCC(=O)c1cccnc1)N=O	9.72% (inactive)	–
Nc1ccc(Cl)cc1N	–	inactive
CN(C)c1ccc(N=O)cc1	–	inactive
Cc1ccc(N)c(C)c1	46.1% (inactive)	–
N#CCCCCC#N	–	inactive
C[C@H]1O[C@H](OC2[C@@H](O)[C@@H](O)C(O)[C@H](O)[C@H]2O)[C@@H](N)C[C@@H]1N=C(N)C(=O)O (stereo partly drawn)	5.72% (inactive)	–
CCC(C)c1ccc(O)cc1 (stereo not drawn)	–	inactive
CCCCC(CC)C(=O)Cl (stereo not drawn)	–	inactive
O=C(CCl)c1ccc(Cl)cc1Cl	-23.9% (inactive)	–
CCCCCCCCCCCCn1cc[n+](C)c1	–	inactive and 33.7 µM (active)
Cc1[nH]c(=O)n(C(C)(C)C)c(=O)c1Cl	–	inactive
NN=C(N)N	–	inactive
O=c1[nH]c2ccccc2c(=O)o1	–	inactive
CC(C)CCCCCCOC(=O)c1ccccc1C(=O)OCCCCCCC(C)C	–	inactive

From PubChem BioAssay (Tox21)
